Here are results for 70 compounds from PubChem BioAssay AID1240 (Sanford-Burnham Center for Chemical Genomics, 2008).

Several values for one entry are separate records, joined by “and”; a condition that tells them apart may be missing. Identical values can stand only once. The whole screen tested about 50,000 compounds, of which about 800 (1.6%) showed an effect of 50% or more. This excerpt belongs to a sample that is enriched for strong results.

The target in the test is Bcl-2-like protein 10 (Homo sapiens) (UniProt Q9HD36). Put plainly: Phenotype converters, Bcl-B/TR3 peptide binding displacement, primary biochemical FP (AID 1240).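 Further: 0% = Bcl-B with tracer peptide and DMSO and 100% = tracer peptide lacking Bcl-B.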 As to conditions: GST-Bcl-B / FITC-TR3 peptide fluorescence polarization; stronger effect = higher value; compound at 3.75 mg/L.
Bcl-2-like protein 10 (Homo sapiens), sequence (Q9HD36 whole entry, looked up): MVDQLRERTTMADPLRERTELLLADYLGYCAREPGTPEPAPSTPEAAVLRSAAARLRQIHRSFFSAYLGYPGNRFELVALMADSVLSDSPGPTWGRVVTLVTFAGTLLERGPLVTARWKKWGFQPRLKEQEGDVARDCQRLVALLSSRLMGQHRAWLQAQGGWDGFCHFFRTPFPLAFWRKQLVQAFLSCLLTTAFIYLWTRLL
For `O=c1c(-c2nc3ccccc3s2)coc2cc(OCc3ccc([N+](=O)[O-])cc3)ccc12`, the displacement came to 6.2%.

On to `C=CCN1C(=O)/C(=C\c2ccc(C(=O)OC)cc2)SC1=S`, for which the displacement was 7.8%. Then `COc1cccc(-c2nnc(-c3ccncc3)o2)c1`, with 6.6%. Consider `CCC1=NN2C(=N)/C(=C/c3ccc(-c4ccc(Cl)cc4)o3)C(=O)N=C2S1`, for which the displacement was 66.7%. Then `COc1ccc(C2=C/C(=C\c3ccc(OC)c([N+](=O)[O-])c3)C(=O)O2)cc1`, with 2.7%; and `Cc1ccc(N2CC(C(=O)Nc3ccccc3Br)CC2=O)cc1` (stereo not given), with 11.9%.

As for `O=C1S/C(=C\c2ccc(-c3ccccc3[N+](=O)[O-])o2)C(=O)N1c1ccccc1`, the displacement came to 47.7%. Then `CCCOc1ccc(C=C2C(=O)N(C)C(=O)N(C)C2=O)cc1OC`, with 1.3%; and `NS(=O)(=O)c1cccc(NC(=O)c2cc(I)ccc2Cl)c1`, with -1.9%; and `O=Cc1cc(Br)ccc1OCc1c(F)cccc1Cl`, with 0.3%. For the compound `CCc1cc(C)cc(OCCn2cc(/C=C3/SC(=S)NC3=O)c3ccccc32)c1`, the displacement was 78.8%. Then `CC(=O)n1cc(Nc2ccccc2C(=O)O)c2ccccc21`, with -3%; and `COC(=O)c1c(C)oc2ccc(OC(=O)c3ccc(OC)c(OC)c3)cc12`, with 10.8%; and `Cc1ccc(C)c(NC(=O)c2c(-c3ccccc3Cl)noc2C)c1`, with 9.9%. Then `Cc1nc(C)c(/C(O)=C/c2nc3ccccc3[nH]c2=O)s1`, with 61.6%; and `COc1ccc(-c2ccc(/C=C3\C(=O)NC(=O)N(c4ccc(Cl)cc4)C3=O)o2)c([N+](=O)[O-])c1`, with 47%. As for `Cc1c(Cl)cccc1NC(=O)C1c2ccccc2Oc2ccccc21`, the displacement stood at 11.9%.

For `O=C(COc1ccc(C=C2C(=O)NC(=O)NC2=O)cc1)NCCc1ccccc1`, the displacement came to 82.5%.

For the compound `CC(=O)c1ccc(NC(=O)c2ccoc2C)cc1`, the displacement came to 94%.

Consider `CCOC(=O)C1=C(C)N=c2s/c(=C\c3ccccc3Cl)c(=O)n2C1c1ccc(OC)c(OC)c1` (stereo not given), for which the displacement was 106%.

For `Cc1no[n+]([O-])c1COc1ccc(/C=C2\NC(=S)NC2=O)cc1`, the displacement was determined as -73.2%. The figure for `O=C(O)C1C2CCC(O2)C1C(=O)N1CCN(c2ccc(F)cc2)CC1` (stereo not given) is -9.7%; for `Cn1c(=O)cc2c3c(c(Oc4ccccc4)ccc31)C(=O)c1ccccc1-2` it is 108%; for `O=C1S/C(=C\c2ccc(-c3ccc([N+](=O)[O-])cc3)o2)C(=O)N1c1ccccc1` it is 70.2%. Then `O=C(CSc1nnc(-c2ccncc2)n1-c1ccccc1)c1ccc(F)cc1`, with -2.7%; and `CCOC(=O)C1=C(C)N=c2s/c(=C\c3ccc(C)o3)c(=O)n2C1c1cccc(OC)c1` (stereo not given), with 73.3%; and `CCOC(=O)C1=C(C)N=c2s/c(=C\c3ccc([N+](=O)[O-])cc3)c(=O)n2C1c1ccc(Cl)cc1` (stereo not given), with 9.2%.

With `CCOCCOC(=O)c1ccc(NC(=O)COc2ccc(C)cc2C)cc1`, the displacement amounted to -9%. The figure for `COc1cc(/C=N\n2nnnc2N)ccc1OCc1ccc(F)cc1` is 10.6%. For the compound `O=C(Nc1cccc(-c2nc3ccccc3s2)c1)c1ccc2c(c1)OCCO2`, the displacement stood at 5.6%.

As to `C=CCNC(=O)C1CC(=O)N(c2ccc(C)cc2)C1` (stereo not given), the displacement is -7.4%. Then `CN(c1ccccc1)c1ccc(C=C2C(=O)NC(=O)NC2=O)cc1`, with 19.6%. Then `Cc1nc(SCC(=O)Nc2nnc(-c3ccccc3)s2)n[nH]1`, with 11.9%. The figure for `Cc1cc(=O)[nH]c(SCc2cccc(Oc3ccccc3)c2)n1` is -8% and 5.2%; for `COc1ccc(/C=C2/SC(=O)N(CC(=O)Nc3ccc(F)c(Cl)c3)C2=O)cc1OC` it is 12.3%.

In the case of `O=[N+]([O-])c1ccccc1C=Nc1cc2c(cc1Br)OCCO2`, the displacement worked out at -4.8%. Then `O=[N+]([O-])c1ccc(-c2ccc(/C=N/n3cnnc3)o2)cc1`, with 139%; and `CCOc1cc(/C=C2\Sc3ccccc3C2=O)ccc1OC`, with 0.2%; and `CCOc1cc(/C=C2\SC(=S)N(C)C2=O)ccc1O`, with -6.7%. The figure for `O=C1NC(=S)S/C1=C\c1ccc(Oc2ccc([N+](=O)[O-])cn2)cc1` is 61.8%. With `CC(=O)N1C(=O)/C(=C\C(=O)c2ccc([N+](=O)[O-])cc2)c2ccccc21`, the displacement is 0.8%. The figure for `O=C(/C=C/c1ccc(-c2ccc(Cl)cc2Cl)o1)c1ccco1` is 3.4%; for `O=C1NC(=S)NC(=O)C1=Cc1ccccc1OS(=O)(=O)c1ccc([N+](=O)[O-])cc1` it is -7.8%; for `O=C1NC(=S)NC(=O)C1=Cc1ccc(Oc2ccc([N+](=O)[O-])cn2)cc1` it is 10.5%.

In the case of `O=C(NN1C(=O)/C(=C/c2ccc(O)c(O)c2)SC1=S)c1ccccc1Br`, the displacement is 73%. Take `COCC(=O)Nc1ccc2ccccc2c1`: the displacement was -2.7%. Then `CC1CCc2c(sc(NC(=O)/C=C/c3ccccc3)c2C(N)=O)C1` (stereo not given), with 10.5%; and `O=C(CCN1C(=O)c2ccccc2C1=O)Nc1ccccc1C(=O)N1CCOCC1`, with 10%; and `COc1ccc(N2C(=O)NC(=O)/C(=C/c3ccc(-c4cccc([N+](=O)[O-])c4)o3)C2=O)cc1`, with -12.5%. The figure for `CCOC(=O)c1c(-c2ccccc2)oc2cc(Br)c(OC(=O)c3ccco3)cc12` is 8.8%. Then `CCc1ccccc1N1C(=O)CC(Sc2nc(C)cc(C)n2)C1=O` (stereo not given), with 10.8%; and `Cc1ccc(C(=O)O)cc1N1C(=O)c2ccc(C(=O)O)cc2C1=O`, with 6.5%; and `O=C1CC(N2CCN(Cc3ccccc3)CC2)C(=O)N1c1ccc(Cl)c(Cl)c1` (stereo not given), with 1.7%.

With `O=C(COC(=O)C1CC(=O)N(c2ccc(Cl)cc2)C1)c1ccccc1` (stereo not given), the displacement was 9.1%. As to `O=C(/C=C/c1ccc(-c2cccc([N+](=O)[O-])c2)o1)c1ccco1`, the displacement is 79.3%. As for `CCOC(=O)C1=C(C)N=c2s/c(=C\c3ccco3)c(=O)n2C1c1ccccc1OC` (stereo not given), the displacement was 74.3%. Then `C=CCc1ccccc1OCCn1cc(C=C2C(=O)NC(=S)NC2=O)c2ccccc21`, with 53.6%; and `COc1ccc2c(c1OC)C(=O)N(c1cccc(Cl)c1)C2=O`, with -23.7%; and `CC(=O)c1cc2c(N)c(C(=O)c3ccc(Br)cc3)sc2nc1C`, with 10.1%. Then `COC(=O)c1ccc(C(=O)OC)c(NC(=O)COc2ccc(Cl)cc2C)c1`, with 5.4%. Consider `COc1cccc(/C=N/Nc2nc(-c3ccc(C)cc3)nc3ccccc23)c1O`, for which the displacement turned out to be 3.4%.

As for `COC(=O)c1[nH]cnc1C(=O)Nc1ccc(C)cc1C(=O)c1ccccc1`, the displacement is -1.6%. Take `CN(C)c1ccc(C(O)C(C)(O)c2nc3ccccc3n2C)cc1` (stereo not given): the displacement is 6.1%. Consider `O=C(N/N=C/c1cccs1)C(=O)NC1CCCCC1`, for which the displacement was 7.6%.

For `CCOC(=O)C1=C(O)/C(=C/c2ccc(OCC)cc2)SC1=Nc1ccc([N+](=O)[O-])cc1`, the displacement turned out to be 122%. The figure for `CC1CN(CC(O)COc2ccc3ccccc3c2)CC(C)O1` (stereo not given) is 0.2%; for `N#C/C(=C\c1ccccc1Cl)c1nc(-c2cccs2)cs1` it is -9.2%; for `COc1ccc(/C=C2/SC(=O)N(CNc3ccc(Br)cc3C)C2=O)c(OC)c1` it is 31.7%. On to `Cc1cccc(N2C(=O)S/C(=C/c3cccc([N+](=O)[O-])c3)C2=O)c1`, for which the displacement is 14.3%. The figure for `Cc1onc(-c2ccccc2Cl)c1C(=O)Nc1sc(C)c(C)c1C#N` is 13.6%.
